These results are taken from ChEMBL document CHEMBL1961873, “Compounds: GSK PKIS; Assays: Nanosyn kinase panel” (2012).

A word on the inhibition: it is the relative decrease from the control value, in per cent.

In experiment [1] the target is T1, Mitogen-activated protein kinase 12 (Homo sapiens) (UniProt P53778).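 Further: values are averaged p38gamma kinase inhibition readings, compounds tested at 1 µM.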
T1 sequence (whole entry): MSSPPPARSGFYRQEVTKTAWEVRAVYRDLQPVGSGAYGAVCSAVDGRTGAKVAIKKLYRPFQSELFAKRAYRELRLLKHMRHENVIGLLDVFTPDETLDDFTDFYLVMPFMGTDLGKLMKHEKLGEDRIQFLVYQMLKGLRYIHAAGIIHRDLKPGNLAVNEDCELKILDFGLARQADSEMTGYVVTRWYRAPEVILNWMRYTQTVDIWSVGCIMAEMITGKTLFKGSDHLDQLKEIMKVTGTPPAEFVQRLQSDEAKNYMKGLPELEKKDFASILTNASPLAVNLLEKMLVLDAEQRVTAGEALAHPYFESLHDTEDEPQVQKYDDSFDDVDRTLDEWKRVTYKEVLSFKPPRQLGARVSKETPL
The conditions noted are these: at 1 µM.

For experiment [2], the target named is SRSF protein kinase 1 (Homo sapiens) (UniProt Q96SB4). The following applies: at 0.1 µM.
Sequence of SRSF protein kinase 1 (Homo sapiens) (Q96SB4 whole entry): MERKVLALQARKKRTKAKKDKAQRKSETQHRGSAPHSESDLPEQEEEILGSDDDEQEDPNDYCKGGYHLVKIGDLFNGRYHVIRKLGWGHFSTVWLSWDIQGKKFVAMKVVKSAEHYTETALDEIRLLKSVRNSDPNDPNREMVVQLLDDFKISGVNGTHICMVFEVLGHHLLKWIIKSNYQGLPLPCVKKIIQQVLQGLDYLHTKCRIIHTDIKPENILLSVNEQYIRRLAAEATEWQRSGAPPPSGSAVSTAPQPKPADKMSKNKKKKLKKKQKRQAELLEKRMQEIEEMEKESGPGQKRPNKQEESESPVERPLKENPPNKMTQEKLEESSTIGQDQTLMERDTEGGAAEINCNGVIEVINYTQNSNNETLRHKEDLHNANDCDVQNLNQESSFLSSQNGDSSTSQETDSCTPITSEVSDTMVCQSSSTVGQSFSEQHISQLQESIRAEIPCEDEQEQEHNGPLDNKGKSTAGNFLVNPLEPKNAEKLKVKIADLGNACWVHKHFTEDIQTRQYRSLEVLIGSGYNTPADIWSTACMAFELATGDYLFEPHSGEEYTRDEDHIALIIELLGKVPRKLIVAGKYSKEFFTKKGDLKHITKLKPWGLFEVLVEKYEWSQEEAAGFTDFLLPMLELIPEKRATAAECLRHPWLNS
The target is the same in experiment [3]. The following applies: at 1 µM.
The target in experiment [4] is Phosphatidylinositol 4,5-bisphosphate 3-kinase catalytic subunit alpha isoform (Homo sapiens) (UniProt P42336). The conditions noted are these: at 0.1 µM.
Sequence of Phosphatidylinositol 4,5-bisphosphate 3-kinase catalytic subunit alpha isoform (Homo sapiens) (P42336 whole entry, canonical isoform): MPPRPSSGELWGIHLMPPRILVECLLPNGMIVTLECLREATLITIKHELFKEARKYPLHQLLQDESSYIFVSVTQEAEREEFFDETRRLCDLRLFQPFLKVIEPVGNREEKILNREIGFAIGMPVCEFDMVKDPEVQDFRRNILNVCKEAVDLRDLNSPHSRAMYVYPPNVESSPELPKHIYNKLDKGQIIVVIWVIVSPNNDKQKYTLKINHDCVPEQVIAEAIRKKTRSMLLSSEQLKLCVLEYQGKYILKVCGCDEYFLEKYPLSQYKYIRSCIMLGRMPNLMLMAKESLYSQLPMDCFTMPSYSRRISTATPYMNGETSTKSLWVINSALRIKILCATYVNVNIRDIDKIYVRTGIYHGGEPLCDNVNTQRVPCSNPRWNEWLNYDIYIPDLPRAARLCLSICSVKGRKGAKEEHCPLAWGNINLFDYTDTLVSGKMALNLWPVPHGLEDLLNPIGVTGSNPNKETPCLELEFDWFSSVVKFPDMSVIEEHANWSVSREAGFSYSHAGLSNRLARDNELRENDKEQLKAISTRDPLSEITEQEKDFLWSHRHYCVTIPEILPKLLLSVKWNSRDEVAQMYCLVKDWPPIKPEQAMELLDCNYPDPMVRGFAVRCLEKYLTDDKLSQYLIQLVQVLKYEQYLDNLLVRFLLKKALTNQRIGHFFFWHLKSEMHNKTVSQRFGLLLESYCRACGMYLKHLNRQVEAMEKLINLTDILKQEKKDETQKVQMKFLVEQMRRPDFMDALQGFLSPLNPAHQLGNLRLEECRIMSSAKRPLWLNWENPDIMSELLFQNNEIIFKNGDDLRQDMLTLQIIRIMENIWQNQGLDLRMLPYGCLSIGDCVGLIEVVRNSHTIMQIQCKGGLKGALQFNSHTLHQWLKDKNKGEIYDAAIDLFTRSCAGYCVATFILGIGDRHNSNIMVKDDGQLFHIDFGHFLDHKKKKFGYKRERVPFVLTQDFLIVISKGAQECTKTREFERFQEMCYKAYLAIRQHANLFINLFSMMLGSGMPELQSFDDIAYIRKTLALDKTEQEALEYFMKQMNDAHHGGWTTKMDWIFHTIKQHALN
For experiment [5] the target is unchanged. The following applies: at 1 µM.
Experiment [6] concerns the target T2, Phosphatidylinositol 4,5-bisphosphate 3-kinase catalytic subunit delta isoform (Homo sapiens) (UniProt O00329).
T2 sequence (whole entry): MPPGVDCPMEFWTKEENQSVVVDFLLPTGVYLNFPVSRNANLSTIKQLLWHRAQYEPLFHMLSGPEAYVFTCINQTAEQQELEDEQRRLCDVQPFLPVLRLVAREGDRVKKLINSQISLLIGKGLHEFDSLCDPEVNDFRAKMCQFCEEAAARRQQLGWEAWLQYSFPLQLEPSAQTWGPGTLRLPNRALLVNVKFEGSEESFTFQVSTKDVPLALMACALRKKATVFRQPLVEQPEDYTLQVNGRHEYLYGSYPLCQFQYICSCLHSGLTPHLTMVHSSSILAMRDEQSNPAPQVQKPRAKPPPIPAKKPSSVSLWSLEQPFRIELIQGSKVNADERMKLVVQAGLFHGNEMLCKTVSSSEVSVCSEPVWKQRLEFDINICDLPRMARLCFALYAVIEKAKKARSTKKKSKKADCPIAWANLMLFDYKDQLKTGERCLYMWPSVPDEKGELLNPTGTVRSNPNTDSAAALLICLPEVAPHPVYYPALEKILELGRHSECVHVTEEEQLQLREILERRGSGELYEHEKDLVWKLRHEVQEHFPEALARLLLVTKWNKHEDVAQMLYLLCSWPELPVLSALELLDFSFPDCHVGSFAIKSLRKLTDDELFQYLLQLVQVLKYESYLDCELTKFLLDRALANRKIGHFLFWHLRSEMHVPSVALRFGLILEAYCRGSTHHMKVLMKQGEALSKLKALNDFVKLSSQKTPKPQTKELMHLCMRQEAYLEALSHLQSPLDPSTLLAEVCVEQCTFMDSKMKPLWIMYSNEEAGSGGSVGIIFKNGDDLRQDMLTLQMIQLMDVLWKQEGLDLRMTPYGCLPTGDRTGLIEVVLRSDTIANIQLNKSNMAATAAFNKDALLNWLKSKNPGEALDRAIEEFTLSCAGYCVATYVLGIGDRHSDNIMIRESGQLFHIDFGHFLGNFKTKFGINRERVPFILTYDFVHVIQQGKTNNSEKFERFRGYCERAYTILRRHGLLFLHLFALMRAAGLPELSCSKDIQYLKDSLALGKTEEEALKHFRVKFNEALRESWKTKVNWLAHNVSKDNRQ
The conditions noted are these: at 0.1 µM.

Experiment [7] concerns the target T2, Phosphatidylinositol 4,5-bisphosphate 3-kinase catalytic subunit delta isoform (Homo sapiens). The conditions noted are these: at 1 µM.
In experiment [8] the target is Phosphatidylinositol 4-kinase beta (Homo sapiens) (UniProt Q9UBF8). The following applies: at 0.1 µM.
Sequence of Phosphatidylinositol 4-kinase beta (Homo sapiens) (Q9UBF8 2-816 limits assumed): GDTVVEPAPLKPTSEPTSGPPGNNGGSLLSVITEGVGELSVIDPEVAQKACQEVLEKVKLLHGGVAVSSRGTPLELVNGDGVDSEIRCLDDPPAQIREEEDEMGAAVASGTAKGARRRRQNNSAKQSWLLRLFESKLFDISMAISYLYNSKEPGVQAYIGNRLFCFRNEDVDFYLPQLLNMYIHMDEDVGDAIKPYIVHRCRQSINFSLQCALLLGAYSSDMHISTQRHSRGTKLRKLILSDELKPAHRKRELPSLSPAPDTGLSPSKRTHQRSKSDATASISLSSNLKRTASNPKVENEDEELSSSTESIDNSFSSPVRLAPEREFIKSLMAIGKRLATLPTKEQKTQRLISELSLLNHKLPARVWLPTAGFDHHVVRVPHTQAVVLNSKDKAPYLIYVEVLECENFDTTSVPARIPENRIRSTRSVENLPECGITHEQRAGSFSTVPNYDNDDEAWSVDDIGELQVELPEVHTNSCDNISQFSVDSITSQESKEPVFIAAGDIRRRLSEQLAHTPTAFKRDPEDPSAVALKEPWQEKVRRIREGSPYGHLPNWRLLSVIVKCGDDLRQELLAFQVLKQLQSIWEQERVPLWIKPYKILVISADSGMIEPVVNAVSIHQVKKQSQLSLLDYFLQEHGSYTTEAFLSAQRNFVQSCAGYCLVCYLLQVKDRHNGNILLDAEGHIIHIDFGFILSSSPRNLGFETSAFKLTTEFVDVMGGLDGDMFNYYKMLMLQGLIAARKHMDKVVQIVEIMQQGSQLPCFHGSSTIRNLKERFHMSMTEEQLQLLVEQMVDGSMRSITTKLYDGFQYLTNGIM
For experiment [9] the target is unchanged. The conditions noted are these: at 1 µM.
Experiment [10] addresses Sphingosine kinase 1 (Homo sapiens) (UniProt Q9NYA1). The following applies: at 0.1 µM.
For experiment [11] the target is unchanged. The conditions noted are these: at 1 µM.
The target of experiment [12] is T3, Sphingosine kinase 2 (Homo sapiens) (UniProt Q9NRA0).
T3 sequence (whole entry): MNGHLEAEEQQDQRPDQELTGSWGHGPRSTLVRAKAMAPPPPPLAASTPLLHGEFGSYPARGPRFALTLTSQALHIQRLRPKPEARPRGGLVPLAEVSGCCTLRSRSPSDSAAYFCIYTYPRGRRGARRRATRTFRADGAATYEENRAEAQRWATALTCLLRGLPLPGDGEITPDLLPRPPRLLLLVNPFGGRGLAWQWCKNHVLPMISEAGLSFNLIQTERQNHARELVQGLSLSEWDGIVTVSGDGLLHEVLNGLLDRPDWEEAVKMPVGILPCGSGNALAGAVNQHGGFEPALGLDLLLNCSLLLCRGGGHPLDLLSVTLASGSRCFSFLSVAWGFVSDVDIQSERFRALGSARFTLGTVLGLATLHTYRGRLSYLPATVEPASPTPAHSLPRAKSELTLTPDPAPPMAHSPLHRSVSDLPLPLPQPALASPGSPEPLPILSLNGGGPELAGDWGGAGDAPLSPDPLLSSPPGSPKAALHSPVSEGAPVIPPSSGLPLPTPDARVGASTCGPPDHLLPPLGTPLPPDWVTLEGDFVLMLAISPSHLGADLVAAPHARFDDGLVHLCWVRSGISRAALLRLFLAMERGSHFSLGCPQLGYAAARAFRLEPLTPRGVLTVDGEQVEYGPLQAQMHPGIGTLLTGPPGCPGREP
The conditions noted are these: at 0.1 µM.

Experiment [13] concerns the target T3, Sphingosine kinase 2 (Homo sapiens). The conditions noted are these: at 1 µM.
Experiment [14] concerns the target Casein kinase II subunit alpha (Homo sapiens) (UniProt P68400). The following applies: at 0.1 µM.
For experiment [15] the target is unchanged. The conditions noted are these: at 1 µM.
The target in experiment [16] is T4, Inhibitor of nuclear factor kappa-B kinase subunit alpha (Homo sapiens) (UniProt O15111).
T4 sequence (whole entry): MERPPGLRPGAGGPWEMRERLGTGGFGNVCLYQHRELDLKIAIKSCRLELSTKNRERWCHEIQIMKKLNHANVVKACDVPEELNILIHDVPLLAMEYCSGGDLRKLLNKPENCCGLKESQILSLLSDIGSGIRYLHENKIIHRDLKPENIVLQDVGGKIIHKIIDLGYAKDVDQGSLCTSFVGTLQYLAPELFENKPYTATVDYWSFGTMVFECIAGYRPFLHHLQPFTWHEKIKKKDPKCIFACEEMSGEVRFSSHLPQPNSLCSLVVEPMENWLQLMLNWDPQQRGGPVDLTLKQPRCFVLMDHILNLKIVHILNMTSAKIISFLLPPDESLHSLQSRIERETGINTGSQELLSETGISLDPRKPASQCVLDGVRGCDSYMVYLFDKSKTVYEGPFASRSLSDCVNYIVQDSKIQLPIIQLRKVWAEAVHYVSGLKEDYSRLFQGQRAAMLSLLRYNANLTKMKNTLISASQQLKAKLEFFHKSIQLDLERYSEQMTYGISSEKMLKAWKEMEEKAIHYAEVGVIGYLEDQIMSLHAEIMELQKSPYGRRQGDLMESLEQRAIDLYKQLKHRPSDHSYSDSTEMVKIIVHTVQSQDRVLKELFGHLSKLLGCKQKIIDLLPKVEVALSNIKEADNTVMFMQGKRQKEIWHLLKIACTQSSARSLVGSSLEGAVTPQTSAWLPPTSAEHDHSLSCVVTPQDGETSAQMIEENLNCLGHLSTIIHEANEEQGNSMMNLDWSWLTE
The following applies: at 0.1 µM.

The target in experiment [17] is T4, Inhibitor of nuclear factor kappa-B kinase subunit alpha (Homo sapiens). The following applies: at 1 µM.
In experiment [18] the target is T5, Inhibitor of nuclear factor kappa-B kinase subunit beta (Homo sapiens) (UniProt O14920).
T5 sequence (whole entry): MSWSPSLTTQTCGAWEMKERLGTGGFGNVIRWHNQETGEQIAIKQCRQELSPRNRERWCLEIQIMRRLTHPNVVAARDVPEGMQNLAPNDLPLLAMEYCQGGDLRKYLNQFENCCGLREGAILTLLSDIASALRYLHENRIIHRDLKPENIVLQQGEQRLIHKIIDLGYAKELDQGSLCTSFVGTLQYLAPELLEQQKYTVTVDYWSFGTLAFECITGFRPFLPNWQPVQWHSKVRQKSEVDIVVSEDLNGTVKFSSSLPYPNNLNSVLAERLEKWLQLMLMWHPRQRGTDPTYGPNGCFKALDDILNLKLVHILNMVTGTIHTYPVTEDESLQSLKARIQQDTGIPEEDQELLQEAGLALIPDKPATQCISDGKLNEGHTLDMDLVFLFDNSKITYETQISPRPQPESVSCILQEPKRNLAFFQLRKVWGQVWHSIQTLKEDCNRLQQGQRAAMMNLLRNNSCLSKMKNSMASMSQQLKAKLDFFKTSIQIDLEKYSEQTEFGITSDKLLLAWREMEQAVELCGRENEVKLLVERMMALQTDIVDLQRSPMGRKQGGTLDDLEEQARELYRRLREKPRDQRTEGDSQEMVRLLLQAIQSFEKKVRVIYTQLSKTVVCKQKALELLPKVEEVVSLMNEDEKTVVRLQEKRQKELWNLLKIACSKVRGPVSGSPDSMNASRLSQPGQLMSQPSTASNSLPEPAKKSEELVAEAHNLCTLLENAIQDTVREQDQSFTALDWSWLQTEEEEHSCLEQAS
The conditions noted are these: at 0.1 µM.

The target of experiment [19] is T5, Inhibitor of nuclear factor kappa-B kinase subunit beta (Homo sapiens). The following applies: at 1 µM.
In experiment [20] the target is T6, Inhibitor of nuclear factor kappa-B kinase subunit epsilon (Homo sapiens) (UniProt Q14164).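 Further: mean inhibition of IKKε reported, from the GSK PKIS dataset.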
T6 sequence (whole entry): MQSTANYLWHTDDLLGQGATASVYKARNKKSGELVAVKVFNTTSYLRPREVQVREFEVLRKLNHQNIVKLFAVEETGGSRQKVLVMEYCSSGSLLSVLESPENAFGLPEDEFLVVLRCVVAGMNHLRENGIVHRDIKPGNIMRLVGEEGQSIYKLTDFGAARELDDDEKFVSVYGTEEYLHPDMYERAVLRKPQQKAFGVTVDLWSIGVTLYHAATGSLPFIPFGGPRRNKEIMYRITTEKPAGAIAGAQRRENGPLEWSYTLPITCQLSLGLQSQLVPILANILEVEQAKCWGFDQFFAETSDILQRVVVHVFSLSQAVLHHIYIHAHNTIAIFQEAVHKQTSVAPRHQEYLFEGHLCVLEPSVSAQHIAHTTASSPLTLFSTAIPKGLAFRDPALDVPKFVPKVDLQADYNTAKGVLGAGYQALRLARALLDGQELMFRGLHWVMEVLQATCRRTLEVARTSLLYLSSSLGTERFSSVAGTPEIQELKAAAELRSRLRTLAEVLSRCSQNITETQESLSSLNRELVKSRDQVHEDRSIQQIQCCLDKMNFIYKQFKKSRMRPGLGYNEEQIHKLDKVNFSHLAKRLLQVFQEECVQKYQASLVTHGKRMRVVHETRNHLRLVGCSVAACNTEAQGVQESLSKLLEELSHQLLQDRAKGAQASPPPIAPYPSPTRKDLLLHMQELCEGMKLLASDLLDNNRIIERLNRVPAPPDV
The conditions noted are these: at 0.1 µM.

Sequence of Casein kinase II subunit alpha (Homo sapiens) (P68400 whole entry, looked up): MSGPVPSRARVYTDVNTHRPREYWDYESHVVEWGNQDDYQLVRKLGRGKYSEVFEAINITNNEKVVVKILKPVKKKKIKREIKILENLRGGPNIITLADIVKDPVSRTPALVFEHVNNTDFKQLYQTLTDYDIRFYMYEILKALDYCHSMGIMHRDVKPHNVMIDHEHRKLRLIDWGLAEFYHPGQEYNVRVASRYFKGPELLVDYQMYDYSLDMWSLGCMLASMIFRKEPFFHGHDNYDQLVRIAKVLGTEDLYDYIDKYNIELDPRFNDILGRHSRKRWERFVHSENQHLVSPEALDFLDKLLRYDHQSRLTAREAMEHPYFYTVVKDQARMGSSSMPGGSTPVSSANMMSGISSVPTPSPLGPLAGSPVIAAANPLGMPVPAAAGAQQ
Sequence of Sphingosine kinase 1 (Homo sapiens) (Q9NYA1 whole entry): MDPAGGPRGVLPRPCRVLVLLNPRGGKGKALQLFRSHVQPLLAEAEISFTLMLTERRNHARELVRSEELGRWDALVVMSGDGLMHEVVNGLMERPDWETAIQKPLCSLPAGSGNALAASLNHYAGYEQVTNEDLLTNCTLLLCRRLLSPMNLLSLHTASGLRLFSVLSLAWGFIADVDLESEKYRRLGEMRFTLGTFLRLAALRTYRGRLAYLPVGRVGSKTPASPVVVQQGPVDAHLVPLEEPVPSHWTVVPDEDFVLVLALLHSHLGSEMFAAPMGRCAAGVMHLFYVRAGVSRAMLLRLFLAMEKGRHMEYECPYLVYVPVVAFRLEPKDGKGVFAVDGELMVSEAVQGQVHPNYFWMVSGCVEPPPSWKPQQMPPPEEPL

As to `CN(C)C(=O)O[C@H]1CN[C@H](C#Cc2cc3ncnc(Nc4ccc(OCc5cccc(F)c5)c(Cl)c4)c3s2)C1`, the inhibition in [1] was 1.22%; in experiment [2], -0.93%; in experiment [3], -1.25%; in [4] it was 1.47%; in experiment [5], 31.7%; in experiment [6] it was 1.7%. For the same compound, the inhibition in [7] was 17.4%; in experiment [8], 4.95%; in [9], -3.29%; in [10] it was 0.36%; in [11], -2.15%; in experiment [12] it was -0.26%. In addition, the inhibition worked out at 0.69% in experiment [13]; 0.63% in experiment [14]; 0.63% in [15]; 1.66% in [16]; 2.62% in experiment [17]; 3.17% in experiment [18]. In addition, the inhibition in experiment [19] is -7.42%; in experiment [20] it was 1.55%.
Take `ON=C1CCc2cc(-c3nc(C4CCNCC4)[nH]c3-c3ccncc3)ccc21`: the inhibition was 1% in experiment [1]; -1.62% in experiment [2]; -5.28% in experiment [3]; -1.04% in experiment [4]; 0% in experiment [5]; 0.31% in experiment [6]. For the same compound, the inhibition in experiment [7] is 3.08%; in [8], 2.07%; in experiment [9] it was -0.63%; in experiment [10], -1.16%; in experiment [11], -2.71%; in experiment [12], 0.13%. The inhibition in experiment [13] is -0.91%; in experiment [14] it was -3.67%; in experiment [15], -3.6%; in [16], -9.89%; in experiment [17], -1.59%; in experiment [18], 6.16%. Also, the inhibition in experiment [19] was 4.62%; in [20], 1.88%.
